An excerpt weighted towards active compounds, which were near 19% of everything screened.
S-ASM inh = Inhibitors of Secretory Acid Sphingomyelinase (S-ASM): qHTS; placental ASM, HMU-PC fluorogenic substrate, 60 min; 340,000 tested, 0.006% active; AID 504937, 2011; Potency, µM (titrated, usually from 57.5 µM), without a hit: at the highest dose activity change, negative = inhibition, actives largely listed as inhibitors; Sphingomyelin phosphodiesterase (Homo sapiens), P17405; also: potency is read from the fitted curve at half-maximal effect
Target sequence (P17405 47-631 limits assumed): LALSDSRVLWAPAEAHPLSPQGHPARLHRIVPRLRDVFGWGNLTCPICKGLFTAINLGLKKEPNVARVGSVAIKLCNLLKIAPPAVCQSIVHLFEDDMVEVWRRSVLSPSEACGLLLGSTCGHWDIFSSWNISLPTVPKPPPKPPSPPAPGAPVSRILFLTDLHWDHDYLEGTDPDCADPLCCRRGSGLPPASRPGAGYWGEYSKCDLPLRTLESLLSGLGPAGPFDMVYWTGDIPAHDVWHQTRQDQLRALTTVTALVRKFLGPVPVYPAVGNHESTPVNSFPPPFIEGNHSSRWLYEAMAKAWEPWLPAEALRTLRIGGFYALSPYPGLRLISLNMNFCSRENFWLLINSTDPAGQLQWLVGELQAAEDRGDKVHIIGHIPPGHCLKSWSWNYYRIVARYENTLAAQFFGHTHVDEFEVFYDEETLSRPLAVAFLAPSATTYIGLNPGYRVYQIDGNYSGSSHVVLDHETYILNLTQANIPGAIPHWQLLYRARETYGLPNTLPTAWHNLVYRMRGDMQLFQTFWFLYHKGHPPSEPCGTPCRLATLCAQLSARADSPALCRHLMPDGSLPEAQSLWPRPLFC
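Human placenta-derived ASM enzyme was preincubated with compound for 10 minutes at room temperature, then given fluorogenic substrate HMU-PC0 (9 uM final) for 60 minutes at 37 °C; a pH 10 stop preceded fluorescence reading at Ex 386/Em 447 nm.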
TDP1 cell noCPT = qHTS for Inhibitors of human tyrosyl-DNA phosphodiesterase 1 (TDP1): qHTS in cells in absence of CPT; Potency, µM (series often up to 46.2 µM), without a hit: top-dose activity change, negative = growth inhibition, hits mostly inhibitors; 420,000 tested, 15% active; AID 686978, 2013; DT40 Tdp1-/- hTDP1 cells, no CPT, ATP luminescence, 48 h; also: potency is read from the fitted curve at half-maximal effect; % is scaled to controls: 0 for no effect and ±100 for the full control effect; nearly all actives have a fitted effect of over 55% in size
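Growth kinetics read by CellTiter-Glo luminescence after ≥48 hr at 37 °C. Cells: DT40 Tdp1-/- stably carrying human TDP1, 400 per well, compound exposure in the absence of CPT (DMSO vehicle).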
IL-1B inflam inh = qHTS for Inhibitors of Inflammasome Signaling: IL-1-beta AlphaLISA Primary Screen; THP-1 LPS/ATP IL-1B secretion, AlphaLISA, 16 h; hits give low values; activity change, % at 57.5 µM; 360,000 tested, 4.7% active; AID 743279, 2014; in the data active = activity change below about -50%; inconclusive = mostly about -30% to -49%; also: % is scaled to controls: 0 for no effect and ±100 for the full control effect
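THP-1 cells pretreated 1 hr with compounds (up to 57.5 uM final), then stimulated with LPS (250 ng/mL final) plus ATP (1.25 mM final); secreted IL-1B measured by AlphaLISA after 16 hr, decreased signal indicating inhibition.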
HepG2 viability = qHTS for Inhibitors of TGF-b: Cytotox Counterscreen; HepG2 CAGA-GFP viability, ATP luminescence, 18 h; Potency, µM (series often up to 46.1 µM), inactives show top-dose activity change, negative = cytotoxicity, usual class: cytotoxic; 410,000 tested, 0.76% active; AID 588856, 2011; also: potency is read from the fitted curve at half-maximal effect
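HepG2 CAGA-GFP cells (1000/well, DMEM with 1% FBS) received compound, then TGF-beta at 500 pg/mL final, and were incubated 18 hours at 37 degrees C. Viability was read by CellTiter-Glo luminescence. Media-only wells were set as complete cell-killing and DMSO as no toxicity.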
TDP1 cell CPT = qHTS for Inhibitors of human tyrosyl-DNA phosphodiesterase 1 (TDP1): qHTS in cells in presence of CPT; chicken DT40 Tdp1-/-;hTDP1 cells + 20 nM CPT, ATP luminescence, 48 h; Potency, µM (doses to about 46.2 µM), inactives show at the top dose activity change, negative = growth inhibition, usual class: inhibitors; 420,000 tested, 12% active; also: potency is read from the fitted curve at half-maximal effect; % is scaled to controls: 0 for no effect and ±100 for the full control effect; nearly all actives have a fitted effect of over 55% in size
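Chicken DT40 Tdp1-/- cells stably complemented with human TDP1 were seeded at 400 cells/well in medium containing 20 nM camptothecin, exposed to pin-transferred compounds, and grown at 37 °C for at least 48 hr. Viability was read as ATP luminescence.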
TGFb SMAD3 inh = qHTS for Inhibitors of TGF-b | HepG2 CAGA-GFP TGF-b/SMAD3 reporter, GFP fluorescence, 18 h; TGF-beta stimulated, 500 pg/mL final | Potency, µM (series often up to 46.1 µM), for inactives: at the highest dose activity, negative = inhibition, usual class: inhibitors | 410,000 tested, 1.2% active | AID 588855, 2011; also: potency is read from the fitted curve at half-maximal effect; % is scaled to controls: 0 for no effect and ±100 for the full control effect; nearly all actives have a fitted effect of over 65% in size
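Smad-responsive CAGA-GFP expression was quantified in HEPG2 cells exposed to compounds and 500 pg/mL final TGF-beta for 18 h at 37 degrees C; unstimulated wells defined full inhibition.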
Active calls of the source: *; ? = inconclusive; . = no result shown. Unless noted, calls follow the shape of the dose curve; as a rule, active = well fitted curve in the direction sought with a large enough effect; inconclusive = small, poorly fitted or top-dose-only effect, or another doubt; inactive = no such curve, though single readings can be large; an effect the other way counts as inactive or inconclusive.

SMILES	S-ASM inh	TDP1 cell noCPT	IL-1B inflam inh	HepG2 viability	TDP1 cell CPT	TGFb SMAD3 inh
Cc1cccc(-n2c(SCc3nc(-c4ccccc4C)no3)nnc2-c2ccccc2)c1	.	?	.	4.9%	0.0%	33.6%
COc1cc(C)ccc1NC(=O)Cc1csc(NC(=O)Nc2ccccc2OC)n1	-19.1%	23.1µM*	2.8	7.3%	23.1µM*	?
CC(C)(C)C(=O)Nc1ccc2c(c1)C(=O)C(=O)c1ccccc1-2	.	0.708µM*	.	.	0.708µM*	.
O=C(NCc1ccccc1)c1cc(-c2ccco2)on1	2.0%	?	-10.8	-1.7%	-23.4%	14.7%
COc1ccccc1-c1cc(C(=O)NCc2ccco2)no1	-1.1%	-25.0%	-13.8	-8.0%	-2.6%	-14.1%
CCOC(=O)CC(NC(=O)Cn1nnc(-c2ccc(C(F)(F)F)cc2)n1)c1ccc(C)cc1 (configuration not stated)	.	.	.	-12.2%	.	21.9%
CC1(C(=O)NCc2cccc3ccccc23)CCN1C(=O)Cc1ccc(-c2ccccc2)cc1 (configuration not stated)	.	?	-103.9*	-31.9%	?	?
COc1ccc(CCNC(=O)C(C)n2nc(C)c3c(C)n(-c4ccc(C)cc4)nc3c2=O)c(OC)c1 (configuration not stated)	-0.5%	?	-50.4*	-24.1%	23.1µM*	?
COc1cc(OC)cc(C(=O)NCC(=O)NC(C)c2ccccc2)c1 (configuration not stated)	2.3%	-0.3%	-27.1	-7.9%	-10.2%	4.6%
Cc1ccc(C(=O)N/N=C/c2ccc([N+](=O)[O-])s2)cc1	-2.6%	7.31µM*	-18.7	-29.1%	8.2µM*	?
CCOc1ccc(NC(=O)c2cn3c4c(ccc(Cl)c4c2=O)OC(C)C3)cc1 (configuration not stated)	.	-1.1%	.	-0.1%	-2.6%	1.7%
CCOC(=O)c1sc2nc(OCc3cccnc3)cc(C)c2c1N	.	?	-50.5*	.	?	.
CCN1C(=O)[C@@H]2[C@@H](c3ccc(-c4ccc(F)cc4)c(OC)c3)N3CCCC[C@@]3(C(=O)OC)[C@@H]2C1=O	-6.5%	16.4µM*	-18.8	-16.4%	16.4µM*	-0.5%
O=S(=O)(c1ccc(Cl)cc1)N1CCN(Cc2ccncc2)CC1	3.3%	?	0.8	-12.1%	?	11.8%
COc1ccc(CCNC(=O)c2cc(C(C)C)on2)cc1OC	6.2%	?	-14.9	10.3%	?	11.1%
Cc1nc(NC(=O)COC(=O)CNC(=O)c2ccco2)c(Cl)cc1Cl	12.8%	-0.8%	0.5	-14.0%	-4.4%	-9.8%
CC(=O)SCC(CC(=O)c1ccc(C)cc1)C(=O)O (configuration not stated)	.	-0.6%	.	.	8.3%	.
COc1ccc(CNC(=O)C2=C(C)C(=O)OC23CCCCC3)cc1OC	.	?	.	-9.4%	-15.2%	?
COc1ccc(-c2cc(C(=O)Nc3ccccc3O)c3ccccc3n2)cc1OC	1.8%	?	20.9	-0.9%	-29.5%	-1.3%
CCOc1ccc(N2CC(C(=O)NC3CCCCCC3)CC2=O)cc1 (configuration not stated)	5.6%	6.5%	7.9	-88.3%	18.8%	-17.3%
O=C(NCCCN1CCN(c2ccccc2F)CC1)c1sc2ncccc2c1-n1cccc1	.	20.6µM*	.	-35.6%	?	?
COc1ccccc1-c1noc(CSc2nnc(Cc3ccccc3)n2-c2ccc(C)c(C)c2)n1	.	23.1µM*	.	-56.0%	16.4µM*	?
Cc1ccc(C(c2nnnn2CS(=O)(=O)c2ccc(C)cc2)N2CCCC2)cc1 (configuration not stated)	-1.5%	0.7%	-24.4	-48.6%	-26.7%	-2.0%
COc1ccc(Cl)cc1NC(=O)CCc1nnc2ccc(N3CCN(C)CC3)nn12	3.0%	23.3%	-21.5	-4.9%	0.8%	1.7%
Cc1c(Cl)cccc1NC(=O)CSc1nc(=O)n(Cc2ccco2)c2c1CCC2	.	?	.	-13.0%	20.6µM*	?
SMILES	S-ASM inh	TDP1 cell noCPT	IL-1B inflam inh	HepG2 viability	TDP1 cell CPT	TGFb SMAD3 inh
COc1ccc2nc3oc(C(=O)NCCCOC(C)C)cc3cc2c1	228.4%	-28.0%	?	3.9%	-7.4%	-2.1%
CC1CCN(S(=O)(=O)c2cccc(C(=O)Nc3nncs3)c2)CC1	.	-1.4%	6.8	-12.1%	1.0%	-13.5%
Cc1ccc(N(CC(=O)NCCc2ccccc2C)S(=O)(=O)N(C)C)cc1	.	?	.	-4.5%	-20.4%	-1.8%
CCOC(=O)c1cc(-c2ccccc2)n(CCC(=O)Nc2cc(C)cc(C)c2)c1C	.	14.6µM*	.	-23.5%	14.6µM*	?
O=C(O)/C=C/C(=O)N1CCN(C(=O)/C=C/C(=O)O)CC1	1.6%	-9.2%	9.1	0.4%	0.3%	5.0%
Cc1oc(-c2ccccc2)nc1CS(=O)CC(=O)N1CCc2ccccc2C1 (configuration not stated)	12.2%	25.9µM*	11.3	0.5%	9.2µM*	-17.3%
Cc1nonc1NC(=O)CSc1nc(C23CC4CC(CC(C4)C2)C3)nc2ccccc12	-23.9%	?	-89.9*	-73.6%	?	?
C=C(C)C(=O)OC1(C(F)(F)F)Oc2cc(C)ccc2NC1=O (configuration not stated)	-1.7%	16.4µM*	-72.9*	-36.2%	16.4µM*	?
O=C(OCCN1C(=O)c2cccc3c(N4CCOCC4)ccc(c23)C1=O)c1ccc(Cl)cc1	-10.7%	1.64µM*	-4.3	7.4%	2.06µM*	-5.5%
COC(=O)c1ccc(NC(=O)CCn2cnnn2)c(C)c1	.	.	.	-21.3%	.	1.1%

Screening data deposited in PubChem by National Center for Advancing Translational Sciences (NCATS).
